PubChem BioAssay (EPA / NIEHS)
Active and inactive are the calls of the source. The calls were made as follows: active = hit-call score of the fitted dose curve at least 0.9, where 1 is the maximum; inactive = score below 0.9.

Assays:
[1] = read-out: Tissue plasminogen activator (tPA), PLAT (gene 5327); test: BSK_BE3C_tPA: BioMAP Diversity Plus: BE3C Assay for Tissue plasminogen activator (tPA) Biomarker Activity (AID 2283041); settings: primary human bronchial epithelial cells; actives raise or lower the signal;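 also: tPA level quantified by ELISA one day after compound addition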
Procedure, shortened: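 Primary human bronchial epithelial cells in the BE3C system, exposed to compound for 24 h. tPA was quantified by ELISA; DMSO served as baseline, with gain or loss of signal fitted. Cytotoxicity checked in parallel cultures by SRB total-protein staining.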

[2] = read-out: Interleukin-8 (IL8), CXCL8 (gene 3576); test: BSK_CASM3C_IL8: BioMAP Diversity Plus: CASM3C Assay for Interleukin-8 (IL8) Biomarker Activity (AID 2283042); settings: primary human coronary artery smooth muscle cells; actives raise or lower the signal;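 also: IL-8 protein level quantified by ELISA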
[3] = read-out: Human Leukocyte Antigen - DR isotype (HLADR), HLA-DRA (gene 3122); test: BSK_CASM3C_HLADR: BioMAP Diversity Plus: CASM3C Assay for Human Leukocyte Antigen - DR isotype (HLADR) Biomarker Activity (AID 2283043); settings: primary human coronary artery smooth muscle cells; actives raise or lower the signal;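 also: cell-surface HLA-DR protein level quantified by ELISA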
[4] = read-out: Macrophage colony-stimulating factor (MCSF), CSF1 (gene 1435); test: BSK_CASM3C_MCSF: BioMAP Diversity Plus: CASM3C Assay for Macrophage colony-stimulating factor (MCSF) Biomarker Activity (AID 2283044); settings: primary human coronary artery smooth muscle cells; actives raise or lower the signal;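 also: M-CSF protein amount quantified by ELISA after 24 h exposure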
[5] = read-out: Low-density lipoprotein receptor (LDLR), LDLR (gene 3949); test: BSK_CASM3C_LDLR: BioMAP Diversity Plus: CASM3C Assay for Low-density lipoprotein receptor (LDLR) Biomarker Activity (AID 2283045); settings: primary human coronary artery smooth muscle cells; actives raise or lower the signal;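 also: LDLR protein level on the cell surface quantified by ELISA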
[6] = read-out: Monocyte Chemoattractant Protein-1 (MCP1), CCL2 (gene 6347); test: BSK_CASM3C_MCP1: BioMAP Diversity Plus: CASM3C Assay for Monocyte Chemoattractant Protein-1 (MCP1) Biomarker Activity (AID 2283046); settings: primary human coronary artery smooth muscle cells; actives raise or lower the signal;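 also: MCP-1 level quantified by ELISA 24 h after dosing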
[7] = BSK_CASM3C_Proliferation: Cell Proliferation Assessment in the BioMAP Diversity Plus: CASM3C Assay (AID 2283047); settings: primary human coronary artery smooth muscle cells;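 also: sulforhodamine B total protein stain as relative cell number at 560 nm; sub-confluent cells exposed 48 h before staining; fitted both ways against DMSO so gain or loss of cell number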
[8] = read-out: Monokine induced gamma interferon (MIG), CXCL9 (gene 4283); test: BSK_CASM3C_MIG: BioMAP Diversity Plus: CASM3C Assay for Monokine induced gamma interferon (MIG) Biomarker Activity (AID 2283048); settings: primary human coronary artery smooth muscle cells; actives raise or lower the signal;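 also: MIG protein level measured by ELISA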
[9] = read-out: serum amyloid A (SAA), SAA1 (gene 6288); test: BSK_CASM3C_SAA: BioMAP Diversity Plus: CASM3C Assay for serum amyloid A (SAA) Biomarker Activity (AID 2283049); settings: primary human coronary artery smooth muscle cells; actives raise or lower the signal;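 also: SAA protein level quantified by ELISA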
[10] = BSK_CASM3C_SRB: Viability Assessment in the BioMAP Diversity Plus: CASM3C Assay (AID 2283050); settings: primary human coronary artery smooth muscle cells
[11] = read-out: Thrombomodulin, THBD (gene 7056); test: BSK_CASM3C_Thrombomodulin: BioMAP Diversity Plus: CASM3C Assay for Thrombomodulin Biomarker Activity (AID 2283051); settings: primary human coronary artery smooth muscle cells; actives raise or lower the signal;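 also: thrombomodulin protein level measured by ELISA 24 h after dosing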
[12] = read-out: Tissue Factor, F3 (gene 2152); test: BSK_CASM3C_TissueFactor: BioMAP Diversity Plus: CASM3C Assay for Tissue Factor Biomarker Activity (AID 2283052); settings: primary human coronary artery smooth muscle cells; actives raise or lower the signal;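 also: cell surface tissue factor protein level read by ELISA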
[13] = read-out: Interferon-gamma inducible Protein 10 (IP10), CXCL10 (gene 3627); test: BSK_hDFCGF_IP10: BioMAP Diversity Plus: hDFCGF Assay for Interferon-gamma inducible Protein 10 (IP10) Biomarker Activity (AID 2283053); settings: primary human foreskin fibroblasts; actives raise or lower the signal
Procedure, shortened: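 Primary human foreskin fibroblasts exposed to chemicals for 24 h. IP-10 measured by ELISA; changes fitted bidirectionally against DMSO baseline.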

[14] = read-out: Urokinase-type plasminogen activator receptor (uPAR), PLAUR (gene 5329); test: BSK_CASM3C_uPAR: BioMAP Diversity Plus: CASM3C Assay for Urokinase-type plasminogen activator receptor (uPAR) Biomarker Activity (AID 2283054); settings: primary human coronary artery smooth muscle cells; actives raise or lower the signal;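 also: cell-surface uPAR protein level quantified by ELISA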
[15] = read-out: Vascular cell adhesion molecule 1 (VCAM1), VCAM1 (gene 7412); test: BSK_CASM3C_VCAM1: BioMAP Diversity Plus: CASM3C Assay for Vascular cell adhesion molecule 1 (VCAM1) Biomarker Activity (AID 2283055); settings: primary human coronary artery smooth muscle cells; actives raise or lower the signal;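 also: VCAM-1 protein level quantified by ELISA on the cells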
[16] = read-out: Collagen III, COL3A1 (gene 1281); test: BSK_hDFCGF_CollagenIII: BioMAP Diversity Plus: hDFCGF Assay for Collagen III Biomarker Activity (AID 2283056); settings: primary human foreskin fibroblasts; actives raise or lower the signal
Procedure, shortened: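 Human foreskin primary fibroblasts were exposed to test chemicals for 24 h, after which collagen III was quantified by ELISA. Activity was fitted bidirectionally against DMSO as negative control and baseline.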

[17] = read-out: Epidermal growth factor receptor (EGFR), EGFR (gene 1956); test: BSK_hDFCGF_EGFR: BioMAP Diversity Plus: hDFCGF Assay for Epidermal growth factor receptor (EGFR) Biomarker Activity (AID 2283057); settings: primary human foreskin fibroblasts; actives raise or lower the signal
Procedure, shortened: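 Primary human foreskin fibroblasts (hDFCGF system), sampled 24 h after dosing; EGFR quantified by ELISA. Bidirectional fit relative to DMSO baseline; SRB total-protein staining in parallel cultures for cytotoxicity.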

[18] = read-out: Interleukin-8 (IL8), CXCL8 (gene 3576); test: BSK_hDFCGF_IL8: BioMAP Diversity Plus: hDFCGF Assay for Interleukin-8 (IL8) Biomarker Activity (AID 2283058); settings: primary human foreskin fibroblasts; actives raise or lower the signal
Procedure, shortened: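 hDFCGF human dermal fibroblasts; 24 h chemical exposure; IL-8 by ELISA; bidirectional curve fit vs DMSO baseline; gain or loss of signal scored.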

[19] = BSK_hDFCGF_Proliferation: Cell Proliferation Assessment in the BioMAP Diversity Plus: hDFCGF Assay (AID 2283059); settings: primary human foreskin fibroblasts;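 also: curves fitted for both rise and fall of signal versus DMSO baseline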
Procedure, shortened: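 Steps: dose primary human dermal fibroblasts (foreskin); […] fix in 10% TCA; stain with 0.1% SRB; read 560 nm; fit gain or loss of signal against DMSO.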

[20] = read-out: Macrophage colony-stimulating factor (MCSF), CSF1 (gene 1435); test: BSK_hDFCGF_MCSF: BioMAP Diversity Plus: hDFCGF Assay for Macrophage colony-stimulating factor (MCSF) Biomarker Activity (AID 2283060); settings: primary human foreskin fibroblasts; actives raise or lower the signal
Procedure, shortened: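 Human foreskin primary fibroblasts were treated with test chemical for 24 h, and M-CSF was then measured by ELISA. Data were fitted bidirectionally against DMSO as the negative control and activity baseline.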

Measured: outcome

CC1(C)C(=O)N(Cl)C(=O)N1Cl
inactive: all assays above

NC(N)=O
not listed: [4] | [20]
inactive: all other assays above

O=c1[nH]cnc2c1ncn2[C@H]1CC[C@@H](CO)O1
not listed: [4] | [20]
inactive: all other assays above
